Among the data in PubChem BioAssay AID1259240 (Keith Lab, Institute of Cancer Science, University of …, 2017) are fold change and outcome values, retold here.

Values without a mark were called inactive. Active and inactive are the calls of the source. Rule as the data show it: active = fold change mostly below about -2 (no sharp cut-off); inactive = mostly above about -1.8.

The nature of the assay: modulation of TERT promoter-driven luciferase – cell-based, luciferase reporter, human, primary screen (AID 1259240). The settings on record: A2780 TERT promoter luciferase reporter, 16 h; at 20 µM, fold versus average of vehicle-only wells.
For `CN(C)c1nc(C(=O)OCCO)nc(N(C)C)n1`, the fold change is -3.45 (active).
Consider `Brc1ccc2c(c1)CN(Cc1ccc3c(c1)OCO3)CO2`, for which the fold change is -1.55.
With `NC(=O)C1CCN(C(=O)CCCc2nnc3n4nc(-c5ccccc5)nc4c4ccccc4n23)CC1`, the fold change is -1.
Take `O=c1[nH]cnc2c1c(-c1ccccc1)cn2-c1ccc(F)cc1`: the call was inactive.
For the molecule `O=C1Nc2ccccc2/C1=C\c1cn(CC(=O)N2CCCC2)c2ccccc12`, the fold change is 1.66.
Still for that read-out and setting: next, `CCCCN(CC)CCNS(=O)(=O)c1cccc2cccnc12`: -1.21; `CC1CCCCN1c1nnc(NC(=O)Cn2c(=O)oc3ccccc32)s1` (centres undefined): 1.11; `Cn1c2ccccc2c2c(C(=O)Nc3ccccc3F)cn(C3CCCC3)c(=O)c21`: -1.15.
The same measure, in the same setting: with `Cc1nc2cc(-c3ccccc3)nn2c(C)c1CCC(=O)O` the figure was -6.77 (active); with `COC(=O)c1ccc(CSc2nc(-c3ccco3)nc3c2c(=O)n(C)c(=O)n3C)o1`, -1.08.
With `CC(=O)c1sc2nc(-c3ccc(Br)cc3)cn2c1C`, the fold change was -17 (active).
`O=C(Cn1ncc2c3ccccc3n(Cc3ccc(Cl)cc3)c2c1=O)NC1CC1`: the fold change was -1.11.
On the same count and under the same terms, with `CCOc1nc(-c2ccncc2)nc2ccccc12` the figure was -4.22 (active); with `O=C(Nc1ccc(S(=O)(=O)N2CCCC2)cc1)C1c2ccccc2Oc2ccccc21`, -1.83; with `CCOC(=O)N1CCC(Nc2ccc3nncn3n2)CC1`, -1.14.
Still for that read-out and setting: with `COc1ccc(N2CCN(c3ccc4nnc(C)n4n3)CC2)cc1` the figure was -1.14; with `COc1cc(NC(=O)C2CCCN(S(=O)(=O)c3ccc4c(c3)oc(=O)n4C)C2)cc(OC)c1` (centres undefined), 1.09; with `COCCn1c(SCC(=O)Nc2nnc(C)s2)nc2c(c1=O)SC(C)C2` (centres undefined), 1.17.
For the molecule `O=C(CN1C(=O)COc2ccc(S(=O)(=O)N3CCOCC3)cc21)N1CCOCC1`, the fold change is -2.24 (active).
Take `NC(=O)c1sc2nc(C3CC3)cc(-c3ccc(Br)cc3)c2c1N`: the fold change was -1.28.
As to `Cc1ccc2nc(Cl)c3nncn3c2c1`, the fold change is 1.44.
`COc1ccc(S(=O)(=O)NC(C)(C)CO)cc1-c1nnc2c3ccccc3c(C)nn12`: the fold change was -1.26.
With `c1cnc2c(SCc3cn4ccccc4n3)cccc2c1`, the fold change is -1.15.
On the same count and under the same terms, with `CCCCN1C(=O)C(O)(CC(=O)c2cccs2)c2ccccc21` (centres undefined) the figure was -1.63.
On the same count and under the same terms, next, `c1ccc2c(c1)CCN2c1nnc(Cc2ccncc2)c2ccccc12`: -1.29; `O=C(O)CSc1nc(-c2cccs2)cc(C(F)(F)F)n1`: -1.48; `CCOCCCNc1nc2c(-c3ccccc3)nnn2c2ccccc12`: 1.12.
Regarding `CC1=C(C(N)=O)C(c2ccc(Br)cc2)n2nc(CCCO)nc2N1` (centres undefined), the call was inactive.
For `COc1ccccc1-c1c(C)nn2c(N3CCOCC3)cc(C)nc12`, the fold change is 1.18.
For `CC(NC(=O)c1cnn2c(C(F)F)cc(-c3ccccc3)nc12)c1ccccc1` (centres undefined), the fold change was -1.39.
As for `Cc1ccn2c(NC(=O)C(C)C)c(-c3ccc(F)cc3)nc2c1`, the fold change was -1.4.
For the molecule `CCOC(=O)C1CCCN(c2c(NC3CCN(C(=O)OCC)CC3)c(=O)c2=O)C1` (centres undefined), the fold change is 1.19.
Same read-out and setting: with `COCC(=O)N1N=C(c2ccc(NS(C)(=O)=O)cc2)CC1c1ccccc1` (centres undefined) the figure was 1.13; with `C=CCn1c(Oc2ccccc2Cl)nc2c1c(=O)n(C)c(=O)n2C`, -2.84 (active).
As to `O=[N+]([O-])c1c(Nc2ccc(Cl)cc2)n[nH]c1-c1nnco1`, the fold change was -2.07 (active).
As to `CCOC(=O)N1CCN(c2c(NC3CCCC(C)C3C)c(=O)c2=O)CC1` (centres undefined), the fold change is 1.1.
`COc1ccc(-c2csc3nc(-c4ccccc4F)oc(=O)c23)cc1OC`: the fold change is -1.03.
For `CCN1CCN(C(=O)c2cc3c(=O)[nH]c4ccccc4c3n2C)CC1`, the fold change is 1.05.
Take `COc1ccc2cc3c(N)nn(C(=O)CCS(=O)(=O)c4ccccc4)c3nc2c1`: the fold change is -1.33.
